Source: PubChem
S-ASM inh: human S-ASM enzyme inhibition; P17405; placental ASM, HMU-PC fluorogenic substrate, 60 min; Potency, µM (doses to about 57.5 µM), for inactives: at the top dose activity change, negative = inhibition, usual class: inhibitors; 0.006% of 340,000 active; AID 504937; note: potency is the fitted concentration of half-maximal effect
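Human placenta-derived ASM enzyme was preincubated with compound for 10 minutes at room temperature, then given fluorogenic substrate HMU-PC0 (9 uM final) for 60 minutes at 37 °C; a pH 10 stop preceded fluorescence reading at Ex 386/Em 447 nm.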
Apoferritin bind: binds horse apoferritin like a general anesthetic. P02791. apoferritin/1-aminoanthracene competitive binding, fluorescence. Potency, µM (top dose mostly 77.5 µM), inactives show at the top dose activity change, negative = displacement, hits mostly inhibitors. 0.074% of 350,000 active; note: potency is the fitted concentration of half-maximal effect; % is set by controls: 0 for no effect and ±100 for the full control effect; nearly all actives have a fitted effect of over 20% in size
Target sequence (P02791 2-175 limits assumed): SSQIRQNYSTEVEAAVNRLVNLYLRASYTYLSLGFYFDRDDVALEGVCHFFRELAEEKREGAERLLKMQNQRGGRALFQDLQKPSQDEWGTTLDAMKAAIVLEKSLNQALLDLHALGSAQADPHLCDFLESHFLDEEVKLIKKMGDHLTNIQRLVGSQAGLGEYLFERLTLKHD
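Concentration-response curves derived by four-parameter Hill fitting of normalized fluorescence, where compounds displaced 1-AMA from 10 uM horse apoferritin following a brief 10 min room-temperature incubation; propofol titration acted as positive control.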
TSG101-PTAP inh: blocks PTAP/TSG101 interaction to inhibit HIV-1 budding. Q99816. Fluorescence polarization, FITC-PTAP peptide / Tsg101 binding. Potency, µM (highest dose often 115 µM), for inactives: top-dose activity change, negative = inhibition, usual class: inhibitors. 340,000 tested, under 10 active. AID 493005; active = well fitted inhibition curve with a large enough effect in the main read-out, with a control signal flat, not every such curve was filed as active; note: potency is the fitted concentration of half-maximal effect; % of control where 0% means no effect
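Fluorescence anisotropy tracks displacement of a FITC-tagged PTAP peptide (50 nM) from the Tsg101 binding domain (10 uM), following a 20 min room-temperature incubation at pH 7.5.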
BRCA1 expr up: activators of BRCA1 expression. 1.1% of 380,000 active. Potency, µM (doses to about 46.1 µM), for inactives: top-dose activation, most hits filed as activators. MCF7-BRCA1-FFLuc reporter, luminescence, 48 h; response scale: scaled: vehicle 0%, 10 µM genistein 100%; note: potency is the fitted concentration of half-maximal effect; nearly all actives have a fitted effect of over 80% in size
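Cells: MCF7-BRCA1-FFLuc, 2000/well. Exposure: 48 h, 37 °C, 5% CO2. Read: luminescence, 15 min post-substrate. Controls: genistein 10 microM (maximal activation), DMSO (neutral).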
TSHR antag: blocks TSH signaling through the human TSH receptor. P16473. TSHR-expressing cells, TSH-stimulated cAMP HTRF, 2 h; active compounds read low. activity change, negative = inhibition, % at 11.5 µM. 0.2% of 330,000 active;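 active = activity change below a set negative limit, meaning inhibition stronger than a set level, cut at about -70% in these data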; note: % is set by controls: 0 for no effect and ±100 for the full control effect
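Inhibition of cAMP made by TSHR-expressing cells under TSH stimulation (4nM final, EC80; 2 h, 37 deg C) is quantified with a one-step lysis HTRF kit, anti-cAMP cryptate versus cAMP-d2.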
* hit, by the source's call; i = inactive; ? = inconclusive; nt = no result given; [ ] = remark or other dose. Only some compounds are listed: those with a hit (about 1.2% of all), similar ones and a draw of the others. Unless noted, calls come from the whole dose curve; as a rule, active = well fitted curve in the direction sought with a large enough effect; inconclusive = small, poorly fitted or top-dose-only effect, or another doubt; inactive = no such curve, though single readings can be large; an effect the other way counts as inactive or inconclusive.

SMILES	S-ASM inh	Apoferritin bind	TSG101-PTAP inh	BRCA1 expr up	TSHR antag
Cc1ccc(C)c(CNC(=O)Nc2ccccc2)c1	6%[11.5 µM]	-11%	-3%	7.1µM*	2
COc1ccc2cc(C3=CC(=O)CC(C)(C)C3=O)ccc2c1	nt	nt	nt	13µM*	nt
Cc1ccc(CS(=O)(=O)c2ncc(Cl)c(C(=O)Nc3nnc(C(C)C)s3)n2)cc1	-6%	-12%	3%	-54%	?
CC1CCN(C(=O)CSc2nnc(-c3ccccc3)o2)CC1	nt	-16%	nt	nt	nt
CC1CCN(c2oc(-c3ccccc3Cl)nc2C#N)CC1	4%	130%	-3%	6.3µM*	-5
COc1ccc(Nc2nnc(SCC(=O)N(CC(C)C)C3CCS(=O)(=O)C3)s2)cc1 (stereo not given)	nt	nt	nt	7.1µM*	nt
COc1ccc2c(c1)C(=O)/C(=C/C=C/c1ccccc1)CC2	-1%	-3%	-4%	-2%	53
COc1ccccc1CC(=O)NCc1csc(-c2cccs2)n1	-1%	0%	0%	11µM*	19
Cc1cc(Cl)ccc1OC(C)C(=O)OCC(=O)Nc1ccc2[nH]c(=O)[nH]c2c1 (stereo not given)	1%	nt	-3%	-2%	3
O=[N+]([O-])c1ccc(Nc2nc(NCCN3CCOCC3)nc(Nc3ccc(Cl)cc3)n2)cc1	nt	nt	nt	-76%	nt
Cc1cccc(C)c1OCc1cc(C(=O)N2CCC(C3CCCCC3)C2)no1 (stereo not given)	-16%	nt	-3%	13µM*	nt
CCCn1cnc2cc(NCc3ccc(OC)cc3OC)ccc21	nt	-4%	nt	nt	nt
O=C(CCc1ccccc1)Nc1ccc(N2CCCCC2)cc1	1%	-7%	-5%	11µM*	-1
C/C(=N/NC(=O)c1ccco1)c1ccc(NC(=O)c2ccc(F)cc2)cc1	1%	14%	0%	7.1µM*	7
COc1cccc(NC(=O)c2ccc(NC(=O)C(C)C)cc2)c1	-1%	-3%	-5%	10µM*	13
CCCCCCCCC(=O)N/N=C/c1ccccn1	-8%	13µM*	-6%	19%	2
O=C(OCc1ccc(Cl)cc1)c1cccnc1Cl	3%	-20%	-8%	-2%	-8
Cc1ccc(S(=O)(=O)N2CCCN(c3nc(-c4cccs4)nc4ccccc34)CC2)cc1	nt	nt	nt	-23%	nt
COc1ccc2cc(/C=N/O)c(Cl)nc2c1	16%	0%	-3%	7.9µM*	45
CCCN(C)CCCOc1cc2nc(N3CCCN(C)CC3)nc(NC3CCN(C)CC3)c2cc1OC	nt	nt	nt	-50%	nt
c1ccc2oc(SCc3nc4ccccc4s3)nc2c1	3%	?	0%	?	nt
Nc1nc(-c2nn(Cc3ccccc3F)c3ncccc23)ncc1C1CC1	nt	7%	nt	nt	nt
CCCCNc1ccc2c(c1)C1CC2CCN1C(=O)OCc1ccccc1 (stereo not given)	-12%	nt	1%	8.9µM*	nt
CCCCOc1ccc(-c2cn3ccccc3n2)cc1[N+](=O)[O-]	-13%	?	-7%	?	4
